Laboratory results as given in the supplement of paper PMC6609913.
Where a name gives a salt, the structure may show the parent alone. ± gives the standard deviation of the averaged measurements. Whole data set: some 1,300 compounds, median “normalised cell viability” near 1, cut for the lowest 2% near 0.15. Only a selection was taken, and the lowest values are over-represented in it overall.

Test system: V-C8 + BRCA2 (BRCA2-proficient hamster cells)
Test: normalised cell viability (fraction of plate median); higher = more viable cells (less toxic)
Conditions: 5 µM
Outline: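 Hamster V-C8 cells lacking BRCA2 and V-C8 cells with BRCA2 restored were seeded in 96-well plates. Library drugs (10 mM DMSO stocks) were added 24 h later at 5 μM in 100 μl medium, next to DMSO control wells, for 3 days (screen 1) or 6 days (screen 2). Cell viability was read by resazurin assay, median-plate normalised (modified robust per cent of sample), and triplicate wells were averaged.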

Row | Structure (SMILES) | normalised cell viability (treatment time: 3 days) | normalised cell viability (treatment time: 6 days)
1 | COC(=O)Nc1nc2cc([S+]([O-])c3ccccc3)ccc2[nH]1 (configuration not stated) [Oxfendazol] | 0.74 ± 0.055 | 0.827 ± 0.05
2 | COC(=O)Nc1nc2cc(C(=O)c3cccs3)ccc2[nH]1 [Nocodazole] | 0.143 ± 0.0097 | 0.132 ± 0.01
3 | COc1cccc2c1C(=O)c1c(O)c3c(c(O)c1C2=O)C[C@@](O)(C(C)=O)C[C@@H]3O[C@H]1C[C@H](N)[C@H](O)[C@H](C)O1 [Daunorubicin hydrochloride] | 0.136 ± 0.0082 | 0.128 ± 0.015
4 | O=C(O)CCc1nc(-c2ccccc2)c(-c2ccccc2)o1 [Oxaprozin] | 1.06 ± 0.11 | 1.12 ± 0.078
5 | O=C(OCCOCCO)c1ccccc1Nc1cccc(C(F)(F)F)c1 [Etofenamate] | 0.988 ± 0.045 | 0.987 ± 0.061
6 | CC(C)(C)c1ccc(C(O)CCCN2CCC(C(O)(c3ccccc3)c3ccccc3)CC2)cc1 (configuration not stated) [Terfenadine] | 0.118 ± 0.0067 | 0.103 ± 0.0052
7 | Cc1cc2cc3c(C)cc(=O)oc3c(C)c2o1 [Trioxsalen] | 0.991 ± 0.036 | 0.818 ± 0.12
8 | c1ccc(-c2ccc(C(c3ccccc3)n3ccnc3)cc2)cc1 (configuration not stated) [Bifonazole] | 0.951 ± 0.042 | 0.914 ± 0.066
9 | O=C1[C@H](CC[C@H](O)c2ccc(F)cc2)[C@@H](c2ccc(O)cc2)N1c1ccc(F)cc1 [Ezetimibe] | 1.03 ± 0.04 | 1.08 ± 0.054
10 | CC1CC(OC(=O)c2ccccc2O)CC(C)(C)C1 (configuration not stated) [Homosalate] | 1.03 ± 0.04 | 1.02 ± 0.074
11 | NC(=O)c1cnccn1 [Pyrazinamide] | 1.14 ± 0.039 | 1.02 ± 0.043
12 | Cc1onc(-c2c(F)cccc2Cl)c1C(=O)N[C@@H]1C(=O)N2[C@@H]1SC(C)(C)[C@@H]2C(=O)O [Flucloxacillin sodium] | 1.02 ± 0.065 | 0.984 ± 0.016
13 | COc1cc2c(cc1OC)C(=O)C(CC1CCN(Cc3ccccc3)CC1)C2 (configuration not stated) [Donepezil hydrochloride] | 1.007 ± 0.0092 | 1.05 ± 0.074
14 | CC(C(=O)O)c1ccc2c(c1)[nH]c1ccc(Cl)cc12 (configuration not stated) [Carprofen] | 1.04 ± 0.11 | 1.04 ± 0.13
15 | CC1CNc2c(cccc2S(=O)(=O)N[C@@H](CCCNC(=N)N)C(=O)N2CC[C@@H](C)C[C@@H]2C(=O)O)C1 (some centres not stated) [Argatroban] | 1.203 ± 0.0019 | 1.12 ± 0.14
16 | CN[C@@H]1[C@H](O[C@H]2[C@H](O[C@H]3[C@H](O)[C@@H](O)[C@H](NC(=N)N)[C@@H](O)[C@@H]3NC(=N)N)O[C@@H](C)[C@]2(O)CO)O[C@@H](CO)[C@H](O)[C@H]1O [Dihydrostreptomycin sulfate] | 0.911 ± 0.07 | 0.983 ± 0.042
17 | COc1cc([C@@H]2c3cc4c(cc3[C@@H](O[C@@H]3O[C@@H]5CO[C@@H](C)O[C@H]5[C@H](O)[C@H]3O)[C@H]3COC(=O)[C@H]23)OCO4)cc(OC)c1O [Etoposide] | 0.141 ± 0.0097 | 0.15 ± 0.017
18 | O=C(Nc1cccc2c(=O)cc(-c3nnn[nH]3)oc12)c1ccc(OCCCCc2ccccc2)cc1 [Pranlukast] | 1.06 ± 0.05 | 1.08 ± 0.049
19 | COc1ccc2cc(CCC(C)=O)ccc2c1 [Nabumetone] | 1.05 ± 0.12 | 1.02 ± 0.044
20 | CC(C)C(=O)c1c(C(C)C)nn2ccccc12 [Ibudilast] | 0.987 ± 0.062 | 0.981 ± 0.061
21 | CN[C@H](CC(C)C)C(=O)N[C@H]1C(=O)N[C@@H](CC(N)=O)C(=O)N[C@H]2C(=O)N[C@H]3C(=O)N[C@H](C(=O)N[C@H](C(=O)O)c4cc(O)cc(O)c4-c4cc3ccc4O)[C@H](O)c3ccc(c(Cl)c3)Oc3cc2cc(c3O[C@@H]2O[C@H](CO)[C@@H](O)[C@H](O)[C@H]2O[C@H]2C[C@](C)(N)[C@H](O)[C@H](C)O2)Oc2ccc(cc2Cl)[C@H]1O [Vancomycin hydrochloride] | 0.177 ± 0.0067 | 0.17 ± 0.018
22 | CC1(C)S[C@@H]2[C@H](NC(=O)[C@H](C(=O)O)c3ccsc3)C(=O)N2[C@H]1C(=O)O [Ticarcillin sodium] | 1.02 ± 0.021 | 1.04 ± 0.097

Row | Structure (SMILES) | normalised cell viability (treatment time: 3 days) | normalised cell viability (treatment time: 6 days)
23 | Cc1ccc(O)c([C@H](CCN(C(C)C)C(C)C)c2ccccc2)c1 [Tolterodine tartrate] | 1.05 ± 0.062 | 0.965 ± 0.053
24 | Nc1nc(NC2CC2)c2ncn([C@H]3C=C[C@@H](CO)C3)c2n1 [Abacavir Sulfate] | 1.04 ± 0.02 | 1.07 ± 0.034
25 | Nc1ccn([C@@H]2O[C@H](CO)[C@@H](O)C2(F)F)c(=O)n1 [Gemcitabine] | 0.212 ± 0.014 | 0.183 ± 0.0099
26 | C[n+]1ccccc1/C=N/O [Pralidoxime chloride] | 0.99 ± 0.036 | 0.9475 ± 0.0081
27 | CC(C)c1c(C(=O)Nc2ccccc2)c(-c2ccccc2)c(-c2ccc(F)cc2)n1CC[C@@H](O)C[C@@H](O)CC(=O)O [Atorvastatin] | 0.701 ± 0.01 | 0.743 ± 0.017
28 | C=C(NC(=O)C(=C)NC(=O)c1csc(C2=N[C@@H]3c4csc(n4)[C@H]4NC(=O)c5csc(n5)[C@H]([C@](C)(O)[C@@H](C)O)NC(=O)[C@H]5CSC(=N5)/C(=C/C)NC(=O)[C@H]([C@@H](C)O)NC(=O)c5csc(n5)[C@]3(CC2)NC(=O)[C@H](C)NC(=O)C(=C)NC(=O)[C@H](C)NC(=O)[C@H]([C@@H](C)CC)N[C@@H]2C=Cc3c([C@H](C)O)cc(nc3[C@H]2O)C(=O)O[C@@H]4C)n1)C(N)=O [Thiostrepton] | 0.135 ± 0.0082 | 0.126 ± 0.013
29 | COC(=O)Nc1nc2cc(C(=O)c3ccc(F)cc3)ccc2[nH]1 [Flubendazol] | 0.168 ± 0.017 | 0.167 ± 0.0085
30 | Nc1ccc(C(=O)NCC(=O)O)cc1 [Aminohippuric acid] | 1.04 ± 0.027 | 1.11 ± 0.076
31 | OC(CCN1CCCC1)(c1ccccc1)C1CCCCC1 (configuration not stated) [Procyclidine hydrochloride] | 0.981 ± 0.047 | 0.987 ± 0.012
32 | CS(=O)(=O)c1ccc(C2=C(c3ccccc3)C(=O)OC2)cc1 [Rofecoxib] | 1 ± 0.039 | 1.02 ± 0.06
33 | CC(=O)OC[C@H]1O[C@@H]([S-])[C@H](OC(C)=O)[C@@H](OC(C)=O)[C@@H]1OC(C)=O.CCP(CC)CC.[Au+] [Auranofin] | 0.126 ± 0.0085 | 0.128 ± 0.012
34 | Clc1cnccn1 [2-Chloropyrazine] | 1.02 ± 0.036 | 1.02 ± 0.071
35 | CCN(CC)C(=O)C1(c2ccccc2)CC1CN (configuration not stated) [Milnacipran hydrochloride] | 0.956 ± 0.095 | 0.937 ± 0.048
36 | OCCN1CCN(CCCN2c3ccccc3Sc3ccc(C(F)(F)F)cc32)CC1 [Fluphenazine dihydrochloride] | 0.825 ± 0.062 | 0.662 ± 0.096
37 | COc1cc(OC)c(C(=O)CCCN2CCCC2)c(OC)c1 [Buflomedil hydrochloride] | 1.04 ± 0.096 | 1.07 ± 0.025
38 | CO/N=C(\C(=O)N[C@@H]1C(=O)N2C(C(=O)O)=C(C[N+]3(C)CCCC3)CS[C@H]12)c1csc(N)n1 [Cefepime hydrochloride] | 0.933 ± 0.092 | 0.888 ± 0.098
39 | CCOC(=O)OC(C)OC1=C(C(=O)Nc2ccccn2)N(C)S(=O)(=O)c2ccccc21 (configuration not stated) [Ampiroxicam] | 1 ± 0.034 | 0.994 ± 0.079
40 | C[C@H]1O[C@@H](O[C@H]2[C@@H](O)C[C@H](O[C@H]3[C@@H](O)C[C@H](O[C@H]4CC[C@@]5(C)[C@H](CC[C@@H]6[C@@H]5C[C@@H](O)[C@]5(C)[C@@H](C7=CC(=O)OC7)CC[C@]65O)C4)O[C@@H]3C)O[C@@H]2C)C[C@H](O)[C@@H]1O [Digoxin] | 1.06 ± 0.036 | 1.07 ± 0.13
41 | CC(C)NCC(O)c1ccc2ccccc2c1 (stereo not drawn) [Pronethalol hydrochloride] | 0.972 ± 0.037 | 0.995 ± 0.041
42 | Nc1ccc(/N=N/c2ccccc2)c(N)n1 [Phenazopyridine hydrochloride] | 1.02 ± 0.039 | 1.04 ± 0.035
43 | CNC(=O)c1c(I)c(C(=O)NCC(=O)Nc2c(I)c(C(=O)O)c(I)c(C(=O)NCCO)c2I)c(I)c(N(C)C(C)=O)c1I [Ioxaglic acid] | 1 ± 0.058 | 1.11 ± 0.086
44 | CC[C@H](C)C(=O)O[C@H]1C[C@H](O)C=C2C=C[C@H](C)[C@H](CC[C@@H](O)C[C@@H](O)CC(=O)O)[C@H]21 [Pravastatin] | 0.969 ± 0.14 | 1.02 ± 0.089

Row | Structure (SMILES) | normalised cell viability (treatment time: 3 days) | normalised cell viability (treatment time: 6 days)
45 | O=C(NCCO[N+](=O)[O-])c1cccnc1 [Nicorandil] | 1.11 ± 0.072 | 1.11 ± 0.13
46 | NCC[C@H](O)C(=O)N[C@@H]1C[C@H](N)[C@@H](O[C@H]2O[C@H](CN)[C@@H](O)[C@H](O)[C@H]2O)[C@H](O)[C@H]1O[C@H]1O[C@H](CO)[C@@H](O)[C@H](N)[C@H]1O [Amikacin hydrate] | 0.584 ± 0.023 | 0.699 ± 0.089
47 | C[C@H]1O[C@H](O[C@H]2[C@H](O)[C@@H](O)[C@@H](O[C@H]3[C@H](O)[C@@H](O)C(O)O[C@@H]3CO)O[C@@H]2CO)[C@H](O)[C@@H](O)[C@@H]1N[C@H]1C=C(CO)[C@@H](O)[C@H](O)[C@H]1O (some centres not stated) [Acarbose] | 0.928 ± 0.072 | 1.03 ± 0.056
48 | c1ccc2c(c1)CCCc1cc(NCCN3CCOCC3)nnc1-2 | 0.803 ± 0.038 | 0.87 ± 0.091
49 | CCOCCn1c(N2CCCN(C)CC2)nc2ccccc21 [Emedastine] | 1.07 ± 0.11 | 1.06 ± 0.032
50 | CC(=O)OCC(=O)[C@@]1(O)[C@H](C)C[C@H]2[C@@H]3CCC4=CC(=O)C=C[C@]4(C)[C@@]3(F)[C@@H](O)C[C@@]21C [Dexamethasone acetate] | 1.08 ± 0.057 | 1.02 ± 0.056
51 | CC[C@H](C)C(=O)O[C@H]1C[C@@H](C)C=C2C=C[C@H](C)[C@H](CC[C@@H]3C[C@@H](O)CC(=O)O3)[C@H]21 [Lovastatin] | 0.19 ± 0.015 | 0.153 ± 0.019
52 | C=CCOC(Cn1ccnc1)c1ccc(Cl)cc1Cl (configuration not stated) [Enilconazole] | 0.985 ± 0.021 | 1.04 ± 0.013
53 | Cc1ccc(Cl)c(Nc2ccccc2C(=O)O)c1Cl [Meclofenamic acid sodium salt monohydrate] | 1.02 ± 0.068 | 1.08 ± 0.084
54 | COc1ccc(NS(=O)(=O)c2ccc(N)cc2)nn1 [Sulfamethoxypyridazine] | 0.879 ± 0.062 | 0.892 ± 0.069
55 | C1CCC(C(CC2CCCCN2)C2CCCCC2)CC1 (configuration not stated) [Perhexiline maleate] | 0.135 ± 0.0029 | 0.125 ± 0.015
56 | Cc1ccnc2c1NC(=O)c1cccnc1N2C1CC1 [Nevirapine] | 1.03 ± 0.087 | 1.05 ± 0.047
57 | NC(=O)c1cc[n+](CC2=C(C(=O)[O-])N3C(=O)[C@@H](NC(=O)[C@@H](c4ccccc4)S(=O)(=O)O)[C@H]3SC2)cc1 [Cefsulodin sodium salt] | 0.981 ± 0.043 | 1.06 ± 0.048
58 | OC[C@H]1O[C@@H](Oc2ccc(O)cc2)[C@H](O)[C@@H](O)[C@@H]1O [Arbutin] | 1.02 ± 0.05 | 0.979 ± 0.024
59 | CC(=O)c1ccc(S(=O)(=O)NC(=O)NC2CCCCC2)cc1 [Acetohexamide] | 1.22 ± 0.019 | 1.025 ± 0.0097
60 | NC12CC3CC(CC(C3)C1)C2 [Adamantamine fumarate] | 0.885 ± 0.035 | 0.95 ± 0.053
61 | Cc1cn[nH]c1 [Fomepizole] | 1.07 ± 0.021 | 0.9639 ± 0.0076
62 | COc1ccc2[nH]cc(CCNC(C)=O)c2c1 [Melatonin] | 1.22 ± 0.097 | 0.928 ± 0.048
63 | Cc1nnc(SCC2=C(C(=O)O)N3C(=O)[C@@H](NC(=O)Cn4cnnn4)[C@H]3SC2)s1 [Cefazolin sodium salt] | 1.1 ± 0.034 | 1.01 ± 0.12
64 | CNC(=C[N+](=O)[O-])NCCSCc1csc(CN(C)C)n1 [Nizatidine] | 1 ± 0.012 | 1.05 ± 0.042
65 | CCCCCN(CCCCC)C(=O)C(CCC(=O)O)NC(=O)c1ccc(Cl)c(Cl)c1 (configuration not stated) [Lorglumide sodium salt] | 1 ± 0.032 | 1.04 ± 0.015
66 | O=C1c2c(O)cccc2Cc2cccc(O)c21 [Anthralin] | 0.979 ± 0.036 | 0.978 ± 0.018
